ChEMBL document CHEMBL3433997, “St. Jude Leishmania screening dataset” (2016)

What was measured:
Assay type in all cases: functional
[1] = biological target: Solute carrier family 2, facilitated glucose transporter member 1 (Homo sapiens) (UniProt P11166); assay: ST_JUDE_LEISH: Cytotoxicity at 2uM final concentration against transgenic Leishmania Mexicana promastigotes LmGLUT1 that are glucose transport deficient and complemented with the human glucose transporter GLUT1. Activity is measured by DNA content using SYBR green in vitro
Chain of Solute carrier family 2, facilitated glucose transporter member 1 (Homo sapiens) (P11166 whole entry): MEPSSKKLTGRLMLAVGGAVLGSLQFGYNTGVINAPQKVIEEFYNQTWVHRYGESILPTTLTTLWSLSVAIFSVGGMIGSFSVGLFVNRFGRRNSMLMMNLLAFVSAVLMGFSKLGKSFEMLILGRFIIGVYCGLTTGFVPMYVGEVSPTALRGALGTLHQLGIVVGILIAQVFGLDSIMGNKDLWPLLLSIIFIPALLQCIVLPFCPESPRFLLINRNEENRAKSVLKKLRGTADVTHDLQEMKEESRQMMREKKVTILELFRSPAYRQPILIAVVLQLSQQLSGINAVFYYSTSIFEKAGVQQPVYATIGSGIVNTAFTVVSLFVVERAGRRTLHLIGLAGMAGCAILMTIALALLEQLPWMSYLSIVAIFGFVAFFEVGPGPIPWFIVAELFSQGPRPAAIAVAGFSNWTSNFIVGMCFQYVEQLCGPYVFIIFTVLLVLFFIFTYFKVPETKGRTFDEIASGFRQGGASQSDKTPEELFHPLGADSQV

[2] = biological target: Hexose transporter 1 (Plasmodium falciparum) (UniProt O97467); assay: ST_JUDE_LEISH: Cytotoxicity at 2uM final concentration against transgenic Leishmania Mexicana promastigotes LmPfHT that are glucose transport deficient and complemented with the Plasmodium falciparum hexose transporter. Activity is measured by DNA content using SYBR green in vitro
[3] = biological target: Glucose transporter (Leishmania mexicana) (UniProt O61059); assay: ST_JUDE_LEISH: Cytotoxicity at 2uM final concentration against transgenic Leishmania Mexicana promastigotes LmGT2 that are glucose transport deficient and complemented with the L. Mexicana glucose transporter 2. Activity is measured by DNA content using SYBR green in vitro

SMILES	inhibition [1] [%]	inhibition [2] [%]	inhibition [3] [%]
CC1CCc2c(C(=O)Nc3c(F)cc(F)cc3Br)csc2C1 (stereo not drawn)	-0.18	0.02	-0.61
CCNc1cc(C(=O)N[C@@H](Cc2ccccc2)[C@H](O)CNC2C3CC4CC(C3)CC2C4)cc(N2CCCCS2(=O)=O)c1 (stereo partly drawn)	0.69	0.88	-1.02
O=C(Nc1ccc(Cl)cc1)c1cccc(S(=O)(=O)NC2CCN(CC3CCCCC3)C2)c1 (stereo not drawn)	9.12	8.41	4.13
COc1ccc2nccc([C@@H](O)CN3CCC(NCc4cc5cc(OC(F)(F)F)ccc5[nH]4)CC3)c2c1	9.94	10.4	3.79
COc1cc2ccccc2c(CNCCCCCCNCc2c(OC)c(OC)cc3ccccc23)c1OC	4.39	3.44	1.23
CC(C)(C)c1ccc(NC(=O)c2ccc(CN3CCCN(CC4CCCCC4)CC3)cc2)cc1	3.27	1.6	5.35
CC(C)(C)CN1C(=O)C(c2ccccc2)(c2ccccc2)N=C1N	2.88	2.58	1.88
Nc1nc(O)c2c(n1)CCc1c(Br)cccc1-2	-1.17	-0.59	-1.14
O=C(NC1CCN(c2ccnc3cc(Cl)ccc23)C1)c1ccc(F)cc1 (stereo not drawn)	2.4	2.61	4.18
CC(C)C[C@@H](C(=O)Nc1ccc(Cc2ccc(NC(=O)[C@H](CC(C)C)N(C)C(=O)OC(C)(C)C)cc2)cc1)N(C)C(=O)OC(C)(C)C	0.03	-1.12	-0.46
Cc1ccc(NC(=O)NC2CCN(CCC(NC(=O)Cc3ccccc3)c3ccc(Cl)c(Cl)c3)CC2)cc1 (stereo not drawn)	-2.11	-2.83	-3.14
Nc1nc2c(c(=O)[nH]1)CN(S(=O)(=O)c1ccc(C(=O)N[C@@H](CCC(=O)O)C(=O)O)cc1)CC2	-3.01	-2.13	-1.12
Cc1ccccc1CCNC(=O)c1cnc(N2CCN(c3ccncc3)CC2)c(Cl)c1	79	81.9	84.2
COc1ccccc1C1CCN(Cc2csc(NC(=O)c3ccc(-c4ccc(C(F)(F)F)cc4)cc3)n2)CC1	7.33	6.58	3.56
N#Cc1ccc(-c2nc(CO)c(C(=O)NCCCCN3CCC(c4ccc5c(c4OCC(N)=O)CCCC5)CC3)s2)cc1	1.02	-1.06	1.74
O=C(Nc1ccc(C(F)(F)F)cc1)NC1CCN(CCCCCNC(=O)C2CC2c2ccc(Cl)c(Cl)c2)CC1 (stereo not drawn)	-1.45	-1.93	-1.98
O=S(=O)(Nc1cccc(CCN2CCC(N3CCCCC3)CC2)c1)c1cccc(C(F)(F)F)c1	0.17	3.24	0.82
CCCN(C(=O)c1ccccc1C)c1nnc(-c2cccc(C)c2)s1	-3.02	-1.93	-2.31
COc1ccc(-c2ccc3c(-c4cccc(S(C)(=O)=O)c4)cnc(N)c3c2)cc1	0.83	1	0.45
C=C(C)C1CC=C(CN2CCCC(n3ccc4cc(NC(=O)c5ccco5)ccc43)CC2)CC1 (stereo not drawn)	-1.77	3.75	-2.38
N#Cc1ccc2c(c1)CCN(CCC1CCC(NC(=O)/C=C/c3ccc(F)c4ccccc34)CC1)CC2 (stereo not drawn)	16.1	20.9	11.4
